MEKK3 PB1 HTS: MEKK3-MEK5 PB1 interaction, increase or decrease; actives 1.4% (n = 290,000); bead-based flow cytometry, Alexa488-MEK5 binding to MEKK3; actives lie on both sides; 0 = blocked by unlabeled MEK5, 100 = vehicle; binding response (% of control), % at 10 µM; Q99759;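 active means binding response more than 3 SD above or below the average of its plate-row segment, actives on both sides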;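 further: Alexa488 bead fluorescence after subtracting the streptavidin-only scavenger bead signal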
Target sequence (Q99759 whole entry, looked up): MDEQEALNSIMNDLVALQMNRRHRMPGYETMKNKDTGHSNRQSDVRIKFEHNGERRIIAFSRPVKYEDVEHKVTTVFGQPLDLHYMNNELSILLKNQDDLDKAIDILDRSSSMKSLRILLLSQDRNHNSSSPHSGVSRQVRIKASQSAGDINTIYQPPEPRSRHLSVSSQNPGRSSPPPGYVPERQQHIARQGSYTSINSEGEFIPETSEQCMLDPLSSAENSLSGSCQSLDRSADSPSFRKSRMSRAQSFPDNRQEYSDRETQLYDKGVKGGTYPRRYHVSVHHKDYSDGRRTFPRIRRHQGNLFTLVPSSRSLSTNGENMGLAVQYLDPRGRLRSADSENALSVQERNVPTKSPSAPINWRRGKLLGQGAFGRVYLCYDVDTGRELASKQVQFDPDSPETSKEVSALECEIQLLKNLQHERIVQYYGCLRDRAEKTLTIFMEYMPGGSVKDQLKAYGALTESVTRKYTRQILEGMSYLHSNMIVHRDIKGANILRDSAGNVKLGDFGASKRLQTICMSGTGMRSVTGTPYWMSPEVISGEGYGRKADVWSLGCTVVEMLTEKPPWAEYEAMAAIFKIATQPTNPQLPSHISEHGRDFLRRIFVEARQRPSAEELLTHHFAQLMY
GRK2 inh: blocks RNA aptamer binding to human GRK2 | P25098 | bead flow cytometry, FAM-aptamer displacement from GRK2 | inhibition of aptamer binding, % at 10 µM | actives 0.59% (n = 330,000) | AID 488847;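 active means inhibition of aptamer binding above 40%, roughly 3 SD of noise, on plates passing a quality check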;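 further: median bead fluorescence of bound FAM aptamer so fluorescent compounds give negative values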
MEKK2wt PB1 HTS: raises or lowers MEK5 binding to wildtype human MEKK2 PB1 domain. bead flow cytometry, Alexa488-MEK5 binding to MEKK2 WT; actives lie on both sides. binding response (% of control), % at 10 µM. actives 1.1% (n = 290,000). AID 1531; in the data active means binding response below about 67% or above about 130%
MEKK2mut PB1 HTS: signal of MEK5 binding to mutant human MEKK2 PB1 domain. bead flow cytometry, Alexa488-MEK5 binding to MEKK2 mutant. percent response, % at 10 µM. actives 0.35% (n = 290,000); in the data active means percent response above about 24%, passing the limit was not always enough
MEKK2wt confirm: raises or lowers MEK5 binding to wildtype human MEKK2, retest; shares compounds with MEKK3 PB1 HTS; bead flow cytometry, Alexa488-MEK5 binding to MEKK2 WT; actives lie on both sides; binding response (% of control), % at 10 µM; actives 2.4% (n = 5,900); in the data active means binding response below about 16% or above about 210%; inactive means in between
MEKK2mut-MEK5: signal of MEK5 binding to mutant human MEKK2, retest | shares compounds with MEKK3 PB1 HTS | bead flow cytometry, Alexa488-MEK5 binding to MEKK2 mutant | percent response, % at 10 µM | actives 2% (n = 5,900); in the data active means percent response mostly above about 71%, no sharp cut-off; inactive means mostly below about 38%;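 further: higher means compound restores mutant binding toward wildtype level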
MEKK3 confirm: MEKK3-MEK5 PB1 inhibition, single concentration confirmation | shares compounds with MEKK3 PB1 HTS | actives 1.8% (n = 5,900) | bead flow cytometry, Alexa488-MEK5 binding to MEKK3; stronger effect = lower value | binding response (% of control), % at 10 µM;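 active means binding response below 72% of control, or above a set upper limit, though filed actives all read lower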
Of the large screens only hits and unclear results are named; the others gave an inactive call (follow-up assays come after a bar, where shown); [ ] = remark or other dose. A selection: hits, their analogues and other compounds. The true share with any hit is near 2.5%.

Fc1ccccc1OCCCCCCN1CCCC1	MEKK2wt PB1 HTS 141.0 | MEKK2wt confirm inactive | MEKK2mut-MEK5 inactive | MEKK3 confirm inactive
Cc1ccc(C(=O)CSc2nnc(-c3ccccc3)o2)cc1	MEKK3 PB1 HTS 1.0[inhibitor], MEKK2wt PB1 HTS -2.0[inhibitor] | MEKK2wt confirm inactive | MEKK2mut-MEK5 inactive | MEKK3 confirm inactive
CCN1CCN(Cc2ccc(NC(=O)c3cc(NC(=O)c4cc(-c5ccc(OC)cc5)n[nH]4)cc(OC)c3)cc2C(F)(F)F)CC1	MEKK3 PB1 HTS 125, MEKK2wt PB1 HTS 167, MEKK2mut PB1 HTS 167 | MEKK2wt confirm 312 | MEKK2mut-MEK5 173 | MEKK3 confirm inactive
COC(=O)c1cnc(Nc2ccc(Cl)cc2)c([N+](=O)[O-])c1	none
COc1ccccc1NS(=O)(=O)c1cccc(C(=O)NN=C2CCCC2)c1	none
C/C=C(/C)C(=O)Nc1cccc(C2=NOC3(C2)C[C@H](C(N)=O)N(C(=O)Cc2ccc([N+](=O)[O-])cc2)C3)c1 (stereo partly drawn)	none
CCOC(=O)c1cn(-c2ccccc2CO)c2c(F)c(F)c(F)cc2c1=O	none
CCN(CC)CCN(Cc1cc2cc3c(cc2[nH]c1=O)OCCO3)C(=S)NCCCN(C)C	MEKK2wt PB1 HTS 138.0 | MEKK2wt confirm inactive | MEKK2mut-MEK5 inactive | MEKK3 confirm inactive
COc1ccc(-n2cc(CNCc3cnc4ccccn34)c(-c3cccc(F)c3)n2)cc1	MEKK2wt PB1 HTS 170, MEKK2mut PB1 HTS 59 | MEKK2wt confirm inactive | MEKK2mut-MEK5 inactive | MEKK3 confirm inactive
Cc1ccc(-c2cnn(-c3ccccc3)c2N)cc1	none
CCOc1ccc(C(=O)/C=C/c2cn(CN3CCN(C)CC3)c3ccccc23)cc1	MEKK2wt PB1 HTS 204, MEKK2mut PB1 HTS 41 | MEKK2wt confirm inactive | MEKK2mut-MEK5 inactive | MEKK3 confirm inactive
O=C(Nc1ccc(N2CCCC2)cc1)c1ccc(Br)cc1	MEKK2wt PB1 HTS 151 | MEKK2wt confirm inactive | MEKK2mut-MEK5 inactive | MEKK3 confirm inactive
COCCN(CCOC)c1cc(C)c(C#N)c2nc3ccccc3n12	none
COc1cccc(CNCC(O)(c2ccc(Cl)cc2)c2ccc(Cl)cc2)c1	MEKK2wt PB1 HTS 158.0 | MEKK2wt confirm inactive | MEKK2mut-MEK5 inactive | MEKK3 confirm inactive
O=C(C1CCC(CNS(=O)(=O)c2ccccc2)CC1)N1CCCCC1 (stereo not drawn)	none
CCN(Cc1ccccc1)C(=O)c1[nH]c2ccc(OC)cc2c1C	none (no result: GRK2 inh)
CC(C)c1ccccc1NC(=S)NC1CCN(Cc2ccccc2)CC1	MEKK2wt PB1 HTS 138 | MEKK2wt confirm inactive | MEKK2mut-MEK5 inactive | MEKK3 confirm inactive
COC(=O)c1cc2occc2n1CC(=O)N(C)C1CCCCC1	none
CCN1CCc2c(C#N)c(N3CCCCC3)nc(NCc3ccccc3)c2C1	MEKK2wt PB1 HTS 158 | MEKK2wt confirm inactive | MEKK2mut-MEK5 inactive | MEKK3 confirm inactive
CCC1(c2ccc(Cl)cc2)NC(=S)N(c2ccccc2)N1 (stereo not drawn)	MEKK3 PB1 HTS 128.0 | MEKK2wt confirm inactive | MEKK2mut-MEK5 inactive | MEKK3 confirm inactive
CC(=O)Nc1ccc(N(CC(=O)NC2CCCC2)C(=O)CCC(=O)Nc2cc(C)on2)cc1	none
Cc1nc(C)c(C(=O)NNS(=O)(=O)c2ccccc2)s1	MEKK3 PB1 HTS 140 | MEKK2wt confirm inactive | MEKK2mut-MEK5 inactive | MEKK3 confirm inactive
CC(C)c1ccc(NC(=S)NC2CCN(Cc3ccccc3)CC2)cc1	none
CC1=CC(=O)c2ccccc2C1=O	none
CCOc1ccc(Cl)cc1Nc1nc(NCCO)nc(N2CCCC2)n1	none
O/N=C1\CCCc2c1nc(-c1ccccc1F)n2O	MEKK3 PB1 HTS 130 | MEKK2wt confirm inactive | MEKK2mut-MEK5 inactive | MEKK3 confirm inactive
O=C(O)c1cccc(-c2ccc3c(c2)OCO3)c1	none
O=C(C[n+]1ccc(C(=O)NCCCO)cc1)c1cccc(Br)c1	MEKK3 PB1 HTS 130 | MEKK2wt confirm inactive | MEKK2mut-MEK5 inactive | MEKK3 confirm inactive
Cc1cccc(NC(=S)NCc2ccc3c(c2)cc(C)n3C)c1C	MEKK3 PB1 HTS 78[inhibitor], MEKK2wt PB1 HTS 66[inhibitor] | MEKK2wt confirm inactive | MEKK2mut-MEK5 inactive | MEKK3 confirm inactive
Cc1ccc(-c2cc(C(F)F)nc3sc4c(=O)[nH]cnc4c23)cc1	none (no result: MEKK3 PB1 HTS, MEKK2wt PB1 HTS, MEKK2mut PB1 HTS)
CC1CCC2C(=O)N(c3ccccc3OC(=O)c3ccccc3F)C(=O)C2C1 (stereo not drawn)	MEKK3 PB1 HTS 143 | MEKK2wt confirm inactive | MEKK2mut-MEK5 inactive | MEKK3 confirm inactive
CCCC(=O)Nc1nc2nc(C)cc(=O)n2[nH]1	none (no result: MEKK3 PB1 HTS, MEKK2wt PB1 HTS, MEKK2mut PB1 HTS)
Cc1cc(Cl)ccc1NC(=O)CN1C(=O)CSc2ccc(S(=O)(=O)N3CCOCC3)cc21	none
COc1ccc(CNS(=O)(=O)c2cc(-c3cc(C)no3)ccc2C)cc1OC	none
N#Cc1ccccc1CN1C(=O)S/C(=C/c2cccn2-c2ccc(C(=O)O)cc2)C1=O	none
Cc1ccccc1C(=O)Nc1ccnn1C1CCN(C(=O)C2CCOC2)CC1 (stereo not drawn)	none
O=C(CCN1CCC(c2ccccc2)C1)c1cccs1 (stereo not drawn)	MEKK3 PB1 HTS 81.0[inhibitor] | MEKK2wt confirm inactive | MEKK2mut-MEK5 inactive | MEKK3 confirm inactive
O=C(c1cc(COc2ccccc2)on1)N1CCCC(CN2CCOCC2)C1 (stereo not drawn)	none
CC(NCC(=O)Nc1ccccc1C(=O)NC1CC1)c1ccc(S(N)(=O)=O)cc1 (stereo not drawn)	none (no result: MEKK3 PB1 HTS, MEKK2wt PB1 HTS, MEKK2mut PB1 HTS)
COc1cc(C(CCN2CCCC2)c2c(OC)cc(OC)c3c(-c4ccccc4)cc(=O)oc23)cc(OC)c1OC (stereo not drawn)	MEKK2wt PB1 HTS 140.0, MEKK2mut PB1 HTS 26.0 | MEKK2wt confirm inactive | MEKK2mut-MEK5 inactive | MEKK3 confirm inactive
Cc1ccc(N2C(=O)[C@@H]3C(c4cccnc4)=NO[C@@H]3C2=O)cc1	none
COC(=O)CCC(=O)OC1(C)C(=O)C=C2C=C(C3CC3)N(CCN3CCOCC3)C=C2C1=O (stereo not drawn)	MEKK2wt PB1 HTS 143 | MEKK2wt confirm inactive | MEKK2mut-MEK5 inactive | MEKK3 confirm inactive
O=Cc1c(NCc2ccccc2)c2ccccc2[nH]c1=O	none
CN(N)C(=S)NCc1ccccc1	MEKK3 PB1 HTS 123 | MEKK2wt confirm inactive | MEKK2mut-MEK5 inactive | MEKK3 confirm inactive
CC(C)C1Cc2c(C#N)c(N)sc(=S)c2CO1 (stereo not drawn)	MEKK2wt PB1 HTS 48[inhibitor] | MEKK2wt confirm inactive | MEKK2mut-MEK5 inactive | MEKK3 confirm inactive
OC(COc1ccccc1)CN1CCN(CC(O)COc2ccccc2)CC1 (stereo not drawn)	none
COC(=O)CSc1nc2sc3c(c2c(=O)n1-c1ccccc1)CCN(C)C3	none
COc1cc(N2CCCC2)c(OC)cc1/C=C(/C#N)c1ccc(Br)cc1	MEKK2mut PB1 HTS 189 | MEKK2wt confirm inactive | MEKK2mut-MEK5 inactive | MEKK3 confirm inactive
O=C(Nc1oc2ccc(Cl)cc2c(=O)c1-c1ccc(F)cc1)c1ccco1	none
COc1cc(N2CCCC2)c(OC)cc1/C=C(/C#N)c1ccc(F)cc1	MEKK2wt PB1 HTS 53[inhibitor] | MEKK2wt confirm inactive | MEKK2mut-MEK5 inactive | MEKK3 confirm inactive

High-throughput results (PubChem)
